Here are results for 59 compounds from PubChem BioAssay AID463115 (University of Pittsburgh Molecular Library Screening Center, 2010).

The whole screen tested about 220,000 compounds, of which about 130 (0.059%) were called active. The sample holds actives, similar compounds and a random draw of the others, so the mix is not that of the screen. Cut-off read from the data, not from the text of the source: active = inhibition above about 25%; inactive = the rest.

Chain of Furin (Homo sapiens) (P09958 108-714 limits assumed): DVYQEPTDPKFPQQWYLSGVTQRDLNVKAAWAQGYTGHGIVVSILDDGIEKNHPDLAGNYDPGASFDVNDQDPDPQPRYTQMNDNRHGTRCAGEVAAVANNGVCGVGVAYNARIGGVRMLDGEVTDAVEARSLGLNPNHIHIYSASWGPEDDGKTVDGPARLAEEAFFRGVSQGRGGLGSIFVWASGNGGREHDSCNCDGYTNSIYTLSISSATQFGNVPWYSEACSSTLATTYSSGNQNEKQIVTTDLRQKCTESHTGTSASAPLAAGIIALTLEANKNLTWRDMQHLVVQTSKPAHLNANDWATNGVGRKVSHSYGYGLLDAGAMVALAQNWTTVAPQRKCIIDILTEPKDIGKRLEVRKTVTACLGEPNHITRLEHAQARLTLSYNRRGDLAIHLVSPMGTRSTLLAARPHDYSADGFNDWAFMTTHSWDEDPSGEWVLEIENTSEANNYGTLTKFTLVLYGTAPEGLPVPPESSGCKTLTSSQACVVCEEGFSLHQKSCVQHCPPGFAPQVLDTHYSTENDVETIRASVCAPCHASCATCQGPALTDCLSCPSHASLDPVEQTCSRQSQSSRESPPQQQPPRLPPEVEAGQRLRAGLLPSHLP

This experiment concerns the target Furin (Homo sapiens) (UniProt P09958). As to the kind of experiment: human furin inhibitors, primary screen, biochemical, fluorescence intensity (AID 463115). The following applies: purified furin, fluorogenic substrate cleavage, active compounds read high; at 30 µM unless noted.
As a reminder, the inhibition is the change of the read-out against control, counted positive when it falls. `CCC(=O)Nc1nc2ccccc2n1Cc1ccccc1C`: the inhibition was -19.3% (inactive).

Consider `COc1ccc(O)c(C=Nc2cc(C)on2)c1`, for which the inhibition is -25.7% (inactive).

On to `Cc1cc(OC(=O)c2ccccc2Cl)ccc1N1C(=O)CCC1=O`, for which the inhibition was -16% (inactive).

Turning to `COC(=O)c1ccc(C(=O)OC)c(NC(=S)N2CCN(c3ccc(F)cc3)CC2)c1`, the inhibition is -22.8% (inactive).

As for `CCc1cc(Br)ccc1NC(=O)C1CCCO1` (centres undefined), the inhibition is -9.19% [at 20 µM] (inactive).

Regarding `NNC(=O)c1cnn(-c2ccccc2)c1C(F)(F)F`, the inhibition is -29% (inactive).

As to `Cc1cc(C(=O)N2CCC(C(=O)O)CC2)c(C(F)(F)F)o1`, the inhibition is -9.96% (inactive).

Consider `CCOn1c(=O)c(=O)n(O)c2ccccc21`, for which the inhibition is -4.13% (inactive).

For `CSc1nc(C)nc(C2CC2)c1C#N`, the inhibition was -16.6% (inactive).

Regarding `NC(N)=NCCCc1cn(CC(=O)N2CCNCC2)nn1`, the inhibition is -18.6% (inactive).

With `CC(C)c1cc(C(N)=O)c(NC(=O)c2cccc(COc3ccc(Br)cc3)c2)s1`, the inhibition was -15.1% [at 20 µM] (inactive).

Consider `Cc1ccc(-n2nc3cc(Cl)c(NC(=O)c4ccco4)cc3n2)cc1`, for which the inhibition was -6.45% [at 20 µM] (inactive).

For `O=C(NNc1cc(Cl)ccc1Cl)c1cccnc1Cl`, the inhibition is -21.6% (inactive).

On to `COc1ccc(NS(=O)(=O)c2ccc(Oc3c(C#N)cccc3C#N)cc2)cc1`, for which the inhibition is -15.9% (inactive).

On to `CC(C)(C)NC(=O)/C(=C/c1cccnc1)NC(=O)c1ccco1`, for which the inhibition was -17% (inactive).

Take `Cc1ccc(NC(=O)C(=O)NCc2ccco2)c(C)c1`: the inhibition was -25.7% (inactive).

With `CCCc1c(C(=O)O)cnn1-c1ccc(Cl)cc1`, the inhibition is -33.8% (inactive).

`CCN=C1S/C(=C\c2cc(Br)ccc2OCC(=O)OCC)C(=O)N1CC`: the inhibition was -4.2% (inactive).

Turning to `CSc1ccc(C#N)cc1NC(=O)c1ccc(Cl)cc1`, the inhibition is -25.3% [at 20 µM] (inactive).

`CCN(C(=O)CSc1nnc2ccccn12)C1CCS(=O)(=O)C1` (centres undefined): the inhibition is -27.8% (inactive).

With `Cc1nnc(SCC(=O)NC2CCCC2)s1`, the inhibition is -7.06% [at 20 µM] (inactive).

Turning to `CC(C)C1Nc2c(C(=O)O)cccc2C(Nc2ccccc2C(=O)O)C1(C)C` (centres undefined), the inhibition is -28% (inactive).

In the case of `C=C(C)Cn1c(C)cc(C)c(S(=O)(=O)c2ccccc2C)c1=O`, the inhibition was 5.86% [at 20 µM] (inactive).

As to `O=C(O)CC/C(=N\NC(=O)c1ccc(F)cc1)c1ccc(Br)cc1`, the inhibition is -17.1% (inactive).

Consider `CCC(CC)c1nnc(NC(=O)c2nn(C)c(=O)c3ccccc23)s1`, for which the inhibition is -10.6% (inactive).

For the compound `S=c1[nH]nc(NCCc2ccccc2)s1`, the inhibition was -19.4% (inactive).

In the case of `C=CCn1c(Cn2nnc3ccccc32)nnc1SCC(=O)N/N=C/c1cc(Br)cc(OC)c1O`, the inhibition was 1.52% [at 20 µM] (inactive).

As for `CCOC(=O)Cn1c(=O)oc2cc(S(=O)(=O)NCC3CCCO3)ccc21` (centres undefined), the inhibition is -8.46% (inactive).

In the case of `COc1ccc(C2=NOC3(CC(=O)N(c4ccc(Cl)cc4)C3=O)C2)c(OC)c1` (centres undefined), the inhibition is -21.1% [at 20 µM] (inactive).

Take `O=C1CC(Cc2ccc(Cl)cc2)C(=O)N1c1cc(Cl)ccn1` (centres undefined): the inhibition is 7.89% (inactive).

`CCC(C)(C)NC(=O)CN(C(=O)C(=O)Nc1ccc2c(c1)OCCO2)C(C)(C)CC`: the inhibition was -14.5% (inactive).

With `CC(NC(=O)C(C)(C)C)C(c1cccs1)N1CCN(Cc2ccccc2)CC1` (centres undefined), the inhibition is -27.5% (inactive).

For `NS(=O)(=O)c1ccc(NC(=O)COC(=O)c2ccco2)cc1`, the inhibition was -19.1% (inactive).

For `CCn1c(=O)c([N+](=O)[O-])c(NCc2ccc3c(c2)OCO3)c2ccccc21`, the inhibition was -12.9% (inactive).

In the case of `Cc1ccc(-n2c(SCC(=O)N/N=C/C=C/c3ccccc3[N+](=O)[O-])nc3ccccc3c2=O)cc1`, the inhibition is -14.5% (inactive).

For `O=C(NCc1ccco1)C(=O)c1cn(CC(=O)N2CCCCCC2)c2ccccc12`, the inhibition was -16.3% (inactive).

Turning to `CC1=C(C)C(=O)OC(C(C)C2CCC3C4CC=C5CC(OC6OC(COC7OC(CO)C(O)C(O)C7O)C(O)C(O)C6O)CC(O)C5(C)C4CCC23C)C1` (centres undefined), the inhibition was -28.1% (inactive).

In the case of `COc1cc(/C=N\NC(=O)c2nonc2N)c(OC)cc1Br`, the inhibition was -19.8% (inactive).

On to `CC(C)C(O)C1CCN(Cc2nc(Cc3ccccc3Cl)no2)CC1` (centres undefined), for which the inhibition was -21.2% (inactive).

As for `C=C(C)C(=O)O[C@H]1C/C(C)=C\C(=O)/C=C(\C)[C@H](O)[C@@H]2OC(=O)C(=C)[C@@H]21`, the inhibition was -5.36% (inactive).

Take `O=C(CC1SCCNC1=O)Nc1ccc(Cl)c(Cl)c1` (centres undefined): the inhibition was -21.8% (inactive).

With `O=C1CCCc2nn(-c3ccccc3)nc21`, the inhibition is -13.3% [at 20 µM] (inactive).

Turning to `CCCCNC(=O)N1CCN(S(C)(=O)=O)CC1`, the inhibition is -17.1% (inactive).

For the compound `O=C(CSc1nc2ccc([N+](=O)[O-])cc2[nH]1)c1ccc(Cl)cc1`, the inhibition was -10.5% (inactive).

Consider `O=C(CNC(=O)COc1ccccc1)NCCc1ccccn1`, for which the inhibition is -14% (inactive).

Turning to `CC(C)(O)C#Cc1ncc(C(F)(F)F)cc1Cl`, the inhibition is -28.4% (inactive).

Regarding `O=c1oc2ccccc2cc1-c1cn(-c2ccccc2)c(=S)[nH]1`, the inhibition is -34.3% (inactive).

For `O=c1[nH][nH]c(C(F)(F)F)c1C=NCc1ccccc1Cl`, the inhibition was -7.43% [at 20 µM] (inactive).

In the case of `N#Cc1ccccc1NC(=O)COc1c(Br)cc(Br)c2cccnc12`, the inhibition is -14.7% (inactive).

Consider `CCC1C=C(c2ccccc2)C=CN=C1N(CC)CC` (centres undefined), for which the inhibition was -18.4% (inactive).

As to `Cc1cc(Nc2ccc(N3CCOCC3)cc2)c2cccc(C)c2n1`, the inhibition is 3.96% (inactive).

As to `COc1cc([C@H](Cc2ccccc2)NC(C)=O)oc(=O)c1`, the inhibition is -28.7% (inactive).

On to `COc1ccc(/C=C/C(=O)c2ccc(NS(=O)(=O)c3ccc(C)cc3)cc2)cc1O`, for which the inhibition was -7.18% (inactive).

In the case of `Cn1c(SCC(=O)Nc2ccc(Cl)cc2)nc(O)cc1=O`, the inhibition was -15% (inactive).

Turning to `COc1ccc(CCNc2cc(C)nc3c(-c4ccc(Cl)cc4)c(C)nn23)cc1OC`, the inhibition is 9.61% (inactive).

As to `Oc1ccccc1N1CCN(C(=S)NCc2ccccc2)CC1`, the inhibition is -19.1% (inactive).

In the case of `Cc1cc(N=CC2=C(O)CCCC2=O)no1`, the inhibition was 42.3% (active).

As for `Cn1c(SCC(=O)c2ccc(F)cc2)nnc1-c1ccccn1`, the inhibition is -22.4% (inactive).

`CCOCN(C(=O)Cn1c(C(C)O)nc2ccccc21)c1c(C)cccc1CC` (centres undefined): the inhibition is -22.3% [at 20 µM] (inactive).
